Broadly, the AC50 is the midpoint of the concentration-response curve, whichever way the signal moves.

The values that follow come from PubChem BioAssay (EPA / NIEHS).

Inconclusive results are not listed. Calls of active or inactive are those of the source. Rule for the calls: active = hit-call score of the fitted dose curve at least 0.9, where 1 is the maximum; inconclusive = response in the unintended direction; inactive = score below 0.9.

Cytochrome P450 3A4 (Homo sapiens), sequence (P08684 whole entry, looked up): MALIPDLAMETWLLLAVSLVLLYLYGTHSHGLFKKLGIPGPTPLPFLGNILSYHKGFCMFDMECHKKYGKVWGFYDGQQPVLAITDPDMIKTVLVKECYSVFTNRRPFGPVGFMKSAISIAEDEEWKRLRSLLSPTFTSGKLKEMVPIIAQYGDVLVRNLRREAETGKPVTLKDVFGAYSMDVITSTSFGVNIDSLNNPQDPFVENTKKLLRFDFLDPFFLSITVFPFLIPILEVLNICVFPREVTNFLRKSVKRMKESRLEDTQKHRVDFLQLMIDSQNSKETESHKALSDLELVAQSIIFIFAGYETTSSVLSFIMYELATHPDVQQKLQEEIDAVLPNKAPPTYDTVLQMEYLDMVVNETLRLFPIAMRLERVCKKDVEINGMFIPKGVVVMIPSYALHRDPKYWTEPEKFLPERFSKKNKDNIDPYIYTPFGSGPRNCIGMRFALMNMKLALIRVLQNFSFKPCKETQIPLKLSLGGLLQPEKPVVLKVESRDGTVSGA

Read-out in the experiment: Cytochrome P450 3A4 (Homo sapiens) (UniProt P08684)
Description: CLD_CYP3A4_6hr: CellzDirect (CLD) Gene Expression Assay for xenobiotic metabolism (CYP3A4) at 6 hours (AID 2283680). The procedure:
CLD_6hr is a cell-based, multiplexed-readout assay that uses hepatocyte, a human liver primary cell, with measurements taken at 6 hours after chemical dosing in a 96-well plate.CLD_CYP3A4_6hr is one of 16 assay component(s) measured or calculated from the CLD_6hr assay. It is designed to make measurements of mRNA induction, a form of inducible reporter, as detected with chemiluminescence signals by Quantitative Nuclease Protection Assay (qNPA) technology.Data from the assay component CLD_CYP3A4_6hr was analyzed at the endpoint, CLD_CYP3A4_6hr, in the positive analysis fitting direction relative to DMSO as the negative control and baseline of activity. Using a type of inducible reporter, gain-of-signal activity can be used to understand changes in the reporter gene as they relate to the gene CYP3A4. Furthermore, this assay endpoint can be referred to as a primary readout. To generalize the intended target to other relatable targets, this assay endpoint is annotated to the cyp intended target family, where subfamily is xenobiotic metabolism.
Human hepatocyte cultures were treated daily for two consecutive days with fresh dosing solutions containing appropriate concentrations of the 320 ToxCast chemicals (chemical identities were blinded to CellzDirect and other ToxCast collaborators), vehicle control (0.2% DMSO), and positive control inducers as summarized in Table 1. Due to the large number of treatment groups and chemicals examined, the ToxCast chemicals were divided into two groups (spanning two independent cultures of hepatocytes from separate donor preparations (Hu778: ToxCast plates 1 and 2; Hu776: ToxCast plates 3 and 4). Each preparation of human hepatocyte cultures was treated with respective vehicle control, medium only control, set of six positive controls/reference chemicals for the five hepatic receptor pathways, and a subset of eight of the ToxCast chemicals (indoxacarb, pyrithiobac-sodium, norflurazon, cyhalofop-butyl, methomyl, thiram, acetochlor, and propiconazole). These replicate data, coupled with internal replicates designed within the blinded ToxCast chemical library, provided additional data to evaluate interindividual differences between hepatocyte preparations and their potential impact on chemical profiles.Cell morphology and integrity were evaluated using phase-contrast microscopy as an indicator of hepatocyte cell health (Tyson & Green, 1987). Cultures for each treatment group (i.e., media, vehicle [0.2% DMSO], positive control inducers [multiple concentrations], and the ToxCast chemicals [multiple concentrations]) were observed and cell morphology was assessed relative to vehicle control cultures at each harvest time point (0, 6, 24, or 48 h). […] Images were evaluated at the conclusion of the study to assess changes in cell integrity and account for the effects of chemical exposure on uncharacteristic changes in concentration-dependent gene expression profiles. The results from these determinations of apparent cytotoxicity were annotated (yes/no) alongside the corresponding qNPA data for reference.At the conclusion of each treatment period, hepatocyte cultures (96-well) were washed with 1 volume of HBSS, lysed by addition of 25 ul ArrayPlate lysis buffer (HTG, Tucson, AZ), and 70 ul/well of Denaturation Oil, denatured by incubation at 95C for 10 min, and frozen at approximately -70C until analysis by nuclease protection assay (qNPA) (Roberts et al., 2007). For qNPA analysis, cell lysates were thawed at 50C for approximately 30 min, qNPA probes were added, and samples were incubated at 95C for 10 min to begin the detection process by denaturing the target RNA, dissociating the duplexes and secondary structure hybridization. At the conclusion of the hybridization period, S1 nuclease reagent was added to each sample to digest all nonprotected nucleotides at 50C for 60-90 min. […]
`Cc1nn(-c2cc(NS(C)(=O)=O)c(Cl)cc2Cl)c(=O)n1C(F)F`: the AC50 was 1620 nM (active).
Turning to `CCc1cccc(C)c1N(C(=O)CCl)C(C)COC` (stereo not given), the AC50 is 477 nM (active).
As for `CC[C@H](C)[C@H]1O[C@]2(C=C[C@@H]1C)C[C@@H]1C[C@@H](C/C=C(\C)[C@@H](O[C@H]3C[C@H](OC)[C@@H](O[C@H]4C[C@H](OC)[C@@H](NC)[C@H](C)O4)[C@H](C)O3)[C@@H](C)/C=C/C=C3\CO[C@@H]4[C@H](O)C(C)=C[C@@H](C(=O)O1)[C@]34O)O2`, the outcome was inactive.
Same read-out and setting: next, `CCOP(=S)(OCC)SCCSCC`: “inactive”.
As to `CC(COc1ccc(Oc2ccccc2)cc1)Oc1ccccn1` (stereo not given), the concentration at half-maximal activity (AC50) was 20000 nM (active).
`CCCCSP(=O)(SCCCC)SCCCC`: the molecule was called inactive.
As to `CCCSP(=O)(OCC)Oc1ccc(Br)cc1Cl` (stereo not given), the AC50 is 3520 nM (active).
For `CCOP(=O)(OCC)Oc1cc(C)nc(C(C)C)n1`, the outcome was inactive.
For `C#CCC1=C(C)C(OC(=O)C2C(C=C(C)C)C2(C)C)CC1=O` (stereo not given), the AC50 was 2840 nM (active).
The same measure, in the same setting: next, `CCOP(=S)(Oc1cnc(C(C)(C)C)nc1)OC(C)C` (stereo not given): 1890 nM (active).
Consider `S=C1NCCN1`, for which the molecule was called inactive.
On to `CCCCOC(=O)c1ccccc1C(=O)O`, for which the molecule was classed as inactive.
Turning to `CN(C)NC(=O)CCC(=O)O`, the molecule was called inactive.
`CCNc1nc(Cl)nc(NC(C)(C)C#N)n1`: the result was inactive.
Same read-out and setting: next, `CCCCN(CC)c1c([N+](=O)[O-])cc(C(F)(F)F)cc1[N+](=O)[O-]`: “inactive”.
The same measure, in the same setting: under `CC1(C(=O)Nc2ccc(O)c(Cl)c2Cl)CCCCC1` stands “inactive”; under `CCOP(=O)(NC(C)C)Oc1ccc(SC)c(C)c1` (stereo not given), “inactive”; under `CCOP(=S)(OCC)Oc1ccc2c(C)c(Cl)c(=O)oc2c1`, “inactive”.
Same read-out and setting: next, `CN(C)C(=O)Nc1cccc(C(F)(F)F)c1`: “inactive”.
Regarding `CCOP(=S)(OCC)Oc1ccc([N+](=O)[O-])cc1`, the AC50 was 2200 nM (active).
In the case of `C[N+]1(C)CCCCC1`, the molecule was called inactive.
Still for that read-out and setting: under `COP(=O)(NC(C)=O)SC` (stereo not given) stands “inactive”.
On to `CSc1nc(NC(C)C)nc(NC(C)C)n1`, for which the outcome was inactive.
The same measure, in the same setting: under `CC(C)N(C(=O)SCC(Cl)=C(Cl)Cl)C(C)C` stands “inactive”.
Regarding `CCOP(=O)(SC(C)CC)N1CCSC1=O` (stereo not given), the AC50 was 8820 nM (active).
On to `CON=C(C(=O)OC)c1ccccc1CON=C(C)c1cccc(C(F)(F)F)c1`, for which the molecule was called inactive.
Take `COc1ccc(C(=CC(=O)N2CCOCC2)c2ccc(Cl)cc2)cc1OC`: the AC50 was 2290 nM (active).
On to `CCCCOC(=O)[C@@H](C)Oc1ccc(Oc2ccc(C#N)cc2F)cc1`, for which the molecule was called inactive.
For the molecule `CNc1cnn(-c2cccc(C(F)(F)F)c2)c(=O)c1Cl`, the result was inactive.
Consider `CCOC(=O)COc1cc(-c2nn(C)c(OC(F)F)c2Cl)c(F)cc1Cl`, for which the AC50 is 3970 nM (active).
Take `O=[N+]([O-])c1cc(C(F)(F)F)c(Cl)c([N+](=O)[O-])c1Nc1ncc(C(F)(F)F)cc1Cl`: the call was inactive.
As to `CNC(=O)ON=C(SC)C(=O)N(C)C`, the molecule was called inactive.
The same measure, in the same setting: next, `Cc1cc(C2CC2)nc(Nc2ccccc2)n1`: “inactive”; `CC(C)=CC1C(C(=O)OCN2C(=O)C3=C(CCCC3)C2=O)C1(C)C` (stereo not given): “inactive”; `CC(C)[C@H](C(=O)O[C@H](C#N)c1cccc(Oc2ccccc2)c1)c1ccc(Cl)cc1`: “inactive”.
For the molecule `CSc1nnc(C(C)(C)C)c(=O)n1N`, the molecule was called inactive.
On the same count and under the same terms, under `O=c1ccc(=O)[nH][nH]1` stands “inactive”.
On to `CCCOCC(=Nc1ccc(Cl)cc1C(F)(F)F)n1ccnc1`, for which the call was inactive.
As for `CCOP(=S)(OCC)OC(Cl)C(Cl)(Cl)Cl` (stereo not given), the AC50 is 10500 nM (active).
Still for that read-out and setting: next, `CCc1cccc(CC)c1N(COC)C(=O)CCl`: 1930 nM (active).
